The structures appear in SMILES notation. Screen size: about 290,000 compounds; about 3,200 (1.1%) were called active. The list comes from a sample in which actives are over-represented; it also holds similar structures and randomly drawn compounds. Values without a mark were called inactive. Rule as the data show it: active = inhibition above about 60%; inactive = the rest.

The inhibition is the drop in the measured response relative to a control, in per cent.

For this test, the target named is Phosphoethanolamine/phosphocholine phosphatase (Homo sapiens) (UniProt Q8TCT1). Briefly: PubChem AID 1565. The conditions noted are these: recombinant PHOSPHO1, absorbance phosphatase assay; at 13.3 µM; stronger effect = higher value.
Sequence of Phosphoethanolamine/phosphocholine phosphatase (Homo sapiens) (Q8TCT1 whole entry, looked up): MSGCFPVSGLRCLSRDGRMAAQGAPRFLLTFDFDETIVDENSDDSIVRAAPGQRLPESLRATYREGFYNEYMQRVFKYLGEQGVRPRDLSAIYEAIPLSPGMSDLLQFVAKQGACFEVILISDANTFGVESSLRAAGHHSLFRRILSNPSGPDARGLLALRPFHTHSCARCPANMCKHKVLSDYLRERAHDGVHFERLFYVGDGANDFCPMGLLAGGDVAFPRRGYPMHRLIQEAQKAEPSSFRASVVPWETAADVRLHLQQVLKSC
Turning to `Cn1c(=O)n(C)c2cc(NS(=O)(=O)c3ccc(F)cc3)ccc21`, the inhibition is 38.9%.

Consider `COCCNC(=O)c1ccc2nc(Cc3ccc(OC)c(OC)c3)oc2c1`, for which the inhibition is -8.2%. The result for `CSc1ncccc1C(=O)NCc1ccccc1Cl` reads 44.9%.

For the molecule `CCOC(=O)C1=C(C)Nc2sc(C(=O)c3ccc(Br)cc3)c(N)c2C1c1ccc(C(=O)OC)cc1` (centres undefined), the inhibition was 38.2%.

Consider `CCOc1ccc(OCCSc2nc3ccccc3n2CC(=O)O)cc1`, for which the inhibition is 13.8%. Then `Cc1ccccc1OCCC(=O)OCC(=O)NC(C)c1ccccc1` (centres undefined), with 64.7% (active); and `COc1ccccc1OCCOc1ccc(/C=C2\C(=N)N3N=C(C)SC3=NC2=O)cc1`, with 19.1%. The result for `COCCNC(=O)NC(=O)COC(=O)C1(c2ccc(Cl)cc2)CC1` reads 62.9% (active).

Consider `Cc1ccccc1Cn1c2ccccc2c2cnn(CC(=O)NCc3ccco3)c(=O)c21`, for which the inhibition is 60.8% (active).

With `Cc1ccccc1CCNC(=O)C1CCC(=O)N(Cc2ccc(Cl)cc2)C1` (centres undefined), the inhibition is 27%. The result for `C=CCn1c(SCc2c(C(=O)OC)sc(N)c2C(=O)OC)nnc1-c1ccc(Cl)cc1` reads 60.1% (active); that for `COC(=O)c1ccc(COc2ccc(C#N)cc2)o1`, 44.1%. As for `CCc1ccc(-c2cc3c(=O)n(CC(=O)NCCCN4CCN(Cc5ccccc5)CC4)nc(C)n3n2)cc1`, the inhibition was 26.1%. Turning to `Cn1c(SCC(=O)N2CCCC2)nnc1-c1cccs1`, the inhibition is 67.9% (active). The result for `CC(C)(CNC(=O)c1ccc(Cl)c(S(=O)(=O)N2CCc3ccccc3C2)c1)N1CCOCC1` reads 38.5%. Take `CCC(C)c1ccccc1NC(=O)CN(C)CC(=O)Nc1ccccc1SC` (centres undefined): the inhibition is 7%. For the molecule `Cc1cc(NC(=O)CSc2nc3cc(Cl)ccc3c(=O)n2Cc2ccco2)no1`, the inhibition is 12.3%. In the case of `O=C(CSCc1cccs1)N1CCCC1`, the inhibition is 31%. The result for `O=C(c1ccc(OC2CCN(Cc3ccccn3)CC2)cc1)N1CCCCCC1` reads 32.8%; that for `CCCCNC(=O)CN1C(=O)NC(Cc2ccccc2)(Cc2ccccc2)C1=O`, 35%; that for `N#Cc1c(N2CCCCC2)nc(N)c2c(N)nc(SCC(=O)O)cc12`, 60.8% (active).

`C/C(CC(=O)NCc1ccc(Cl)cc1)=N\NC(=O)COc1ccc(C)cc1Br`: the inhibition was 41.6%. The result for `O=C(CC(c1ccccc1)c1ccccc1)NCC(O)c1ccc([N+](=O)[O-])cc1` (centres undefined) reads 12%. Consider `Cc1ccc(C)c(NC(=S)NNC(=S)Nc2ccc(C(C)C)cc2)c1`, for which the inhibition was -6.1%. On to `CCCCCn1c(=O)[nH]c2cc(C(=O)NCCCN3CCCCC3C)ccc2c1=O` (centres undefined), for which the inhibition is 26.1%. Then `Cn1cc(CN2CCC(C(O)CCc3ccccc3)CC2)c(-c2ccccc2F)n1` (centres undefined), with 28.2%. The result for `O=C(NCCN1CCCC(O)C1)c1cc(COc2c(F)cccc2F)on1` (centres undefined) reads 54.7%; that for `O=C(COc1ccc(Cl)cc1Cl)N/N=C/c1ccccn1`, 61% (active). Then `Cc1ccc(C(=O)CSc2nnc(Cn3nnc4ccccc43)n2C)cc1`, with -7.4%.

For `COc1ccc(S(=O)(=O)NNC(=O)Nc2ccc(C)cc2)c(OC)c1`, the inhibition was 21.8%.

For `COc1cc(/C=N/O)ccc1OCc1ccc([N+](=O)[O-])cc1`, the inhibition is 5.6%. The result for `NS(=O)(=O)c1ccc(CCNC(=O)Nc2ccc(Cl)cc2)cc1` reads 14.1%.

On to `Cn1cc(CNC(=O)c2ccc(OC3CCN(Cc4ccccn4)CC3)cc2)cn1`, for which the inhibition is 69% (active). Then `CC1CCN(C(=O)Cn2nnnc2CN2CCOCC2)CC1`, with 47.5%.

Regarding `Cc1cc(NC(=O)CSc2nnc(Nc3ccccc3F)s2)no1`, the inhibition was -3.4%.

Regarding `COc1ccc2[nH]c(C(=O)N3CCN(C)CC3)c(C)c2c1`, the inhibition is 18.7%. On to `Cc1ccc(S(=O)(=O)N/N=C\c2cc3c(cc2[N+](=O)[O-])OCO3)cc1`, for which the inhibition was -27.6%. Consider `CSCC[C@H](NC(=O)N1CCn2c1nc1ccccc12)C(=O)NC1CCCCC1`, for which the inhibition was 35.5%. With `O=C(CSc1nnc2c(n1)[nH]c1ccccc12)NC1CCCCC1`, the inhibition was 3.6%. For `CC(=O)c1ccc(N2CCN(C(=O)CCNC(=O)Cn3ccc4ccccc4c3=O)CC2)cc1`, the inhibition is 39.1%. Then `N#Cc1ccccc1S(=O)(=O)N1CCN(C(=O)c2cc(-c3ccccc3)nn2-c2ccccc2)CC1`, with 14.5%. The result for `Cc1ccc(C(=O)N2CCC(n3nccc3NC(=O)Nc3cccc(F)c3)CC2)cn1` reads 64% (active). In the case of `CCCNC(=O)COc1coc(CN2CCN(Cc3ccccc3)CC2)cc1=O`, the inhibition is 36%. Then `CCCn1c(SCC(=O)N2CCc3ccccc32)nnc1-c1ccncc1`, with 1.6%. As for `Cc1sc2ncn(CC(=O)NCCCC(=O)NCc3ccc(F)cc3)c(=O)c2c1C`, the inhibition is 31.9%.

Turning to `S=C(c1ccccc1)N1CCCC1`, the inhibition was 29%. Turning to `CN1CCN(/N=C/c2ccc(-c3ccc([N+](=O)[O-])cc3)o2)CC1`, the inhibition is 17.9%. The result for `Cc1ccccc1-c1n[nH]c(=S)n1C` reads -137%. The result for `S=c1[nH]nc(-c2cccs2)n1/N=C/c1cccs1` reads 56.2%; that for `Cc1cc(NC(=O)c2ccccc2C)no1`, 19.1%; that for `CCOC(=O)c1c(C)[nH]c(C)c1S(=O)(=O)NCCCc1ccco1`, -28.5%. As to `CCNC(=O)CCc1nc(-c2ccc(C)cc2)no1`, the inhibition was 12.3%. Regarding `Cc1ccc(CC2C(=O)N(c3ccc(F)cc3)C(=O)C2C)cc1` (centres undefined), the inhibition was -2.6%. As to `CC(=O)c1cc(C#N)c(SCC(=O)C(C)(C)C)nc1C`, the inhibition is 75.8% (active).

On to `Cc1c(Cl)cnc(NC(=O)COC(=O)c2ccc(S(=O)(=O)NCc3ccco3)cc2)c1Cl`, for which the inhibition is -11.7%. Then `Cc1cccc(NC(=O)c2sc3nc(N4CCOCC4)c4c(c3c2N)CCCC4)c1`, with 21.8%; and `O=C(Cn1c(NCCO)nc2ccccc21)c1ccc(Cl)cc1Cl`, with 23.3%; and `Cc1ccc(-n2c(C)cc(/C=N/Nc3ccc([N+](=O)[O-])cn3)c2C)c(C)c1`, with 98.7% (active).

Take `CC(=O)N1c2ccc(S(=O)(=O)N3CCCC(C(=O)NCc4ccc(Cl)cc4)C3)cc2CC1C` (centres undefined): the inhibition was 42.6%.

The values are drawn from PubChem BioAssay AID1565 (Sanford-Burnham Center for Chemical Genomics, 2009).
